Screens deposited in PubChem BioAssay by several laboratories.
MEP2 TOR yeast: alters MEP2-GFP fluorescence in TOR pathway yeast screen. S. cerevisiae MEP2-GFP strain, flow cytometry GFP, 3 h; 100% = DMSO control level. GFP response vs DMSO, % at 10 µM. 330,000 compounds, 0.51% hits. AID 2016;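 active means GFP response versus DMSO above a set limit, roughly screen mean plus 3 SD, cut at about 180% in these data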;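 further: median GFP fluorescence of the barcode-gated MEP2-GFP cells per well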
AGP1 TOR yeast: alters AGP1-GFP fluorescence in TOR pathway yeast screen; GFP response vs DMSO, % at 10 µM; AID 2066; 320,000 compounds, 0.02% hits; S. cerevisiae AGP1-GFP multiplex flow cytometry, 3 h; GFP as percent of DMSO wells;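 active means GFP response relative to DMSO above a set limit, near screen average plus 3 SD, cut at about 150% in these data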;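 further: median GFP channel fluorescence of the gated AGP1 strain per well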
RPL19A-GFP yeast: alters RPL19A-GFP fluorescence in TOR pathway yeast screen. S. cerevisiae RPL19A-GFP strain, flow cytometry, 3 h; hits give low values. percent response vs DMSO, % at 10 µM. 330,000 compounds, 0.3% hits. AID 2025;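 active means percent response vs DMSO below 50%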;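 further: median channel GFP fluorescence of the barcoded RPL19A-GFP strain; lower means less RPL19A-GFP as with rapamycin TOR inhibition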
LAP4-GFP MLPCN: alters LAP4-GFP fluorescence in TOR pathway yeast screen; S. cerevisiae LAP4-GFP multiplex, flow cytometry GFP, 3 h; median GFP as percent of DMSO wells; GFP response vs DMSO, % at 10 µM; 320,000 compounds, 0.34% hits;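 active means GFP response vs DMSO above a set limit, about the screen mean plus 3 SD, cut at about 150% in these data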
GASC-1 inh: human JMJD2C demethylase inhibition. Q9H3R0. GST-JMJD2C(1-420) H3K9me3 demethylation, DELFIA europium. inhibition, % at 2.35 µM. 330,000 compounds, 0.069% hits;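 active means more than half of a compound's replicate wells show inhibition beyond 50%, single wells judged on their own value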;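 further: signal counts dimethyl H3K9 product captured on neutravidin plate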
Target sequence (Q9H3R0 1-420 limits assumed): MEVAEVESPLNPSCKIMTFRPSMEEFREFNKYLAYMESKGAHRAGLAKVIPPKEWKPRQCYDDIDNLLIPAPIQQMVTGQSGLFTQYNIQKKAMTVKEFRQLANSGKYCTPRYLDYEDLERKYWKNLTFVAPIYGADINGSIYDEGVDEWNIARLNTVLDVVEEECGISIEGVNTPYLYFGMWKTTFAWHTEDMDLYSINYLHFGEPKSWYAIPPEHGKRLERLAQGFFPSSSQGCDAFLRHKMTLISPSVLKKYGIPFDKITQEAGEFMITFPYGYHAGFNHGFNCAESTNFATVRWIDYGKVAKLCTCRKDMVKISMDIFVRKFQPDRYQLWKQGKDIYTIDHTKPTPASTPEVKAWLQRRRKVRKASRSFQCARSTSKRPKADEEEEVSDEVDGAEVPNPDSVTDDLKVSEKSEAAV
CIT2-GFP yeast: yeast TOR pathway CIT2-GFP modulation. 320,000 compounds, 0.065% hits. GFP response vs DMSO, % at 10 µM. S. cerevisiae CIT2-GFP strain, flow cytometry, 3 h; 100 means same as DMSO wells. AID 2029;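 active means GFP response relative to DMSO above a set limit, near the screen mean plus 3 SD, cut at about 150% in these data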;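 further: ratio of well median GFP fluorescence to mean of DMSO wells on the plate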
LAP4-GFP pick2: second confirmation of modulators of TOR reporter LAP4-GFP in yeast. 590 compounds, 20% hits. S. cerevisiae LAP4-GFP strain, flow cytometry GFP, 3 h. shares compounds with LAP4-GFP MLPCN. AID 2621. GFP response vs DMSO, % at 10 µM;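 active means GFP signal as percent of the solvent control above about 150%, meaning raised reporter expression, limit read from the data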
MEP2-GFP pick2: yeast MEP2-GFP modulation, second cherry pick; shares compounds with LAP4-GFP MLPCN; S. cerevisiae MEP2-GFP strain, flow cytometry GFP, 3 h; GFP response vs DMSO, % at 10 µM; 590 compounds, 10% hits; AID 2622;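 active means GFP signal above 150% of the solvent control wells, that is a rise of more than half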;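 further: median channel GFP fluorescence of all gated yeast cells per well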
RPL19A-GFP pick2: yeast RPL19A-GFP TOR reporter modulation, second cherry pick; shares compounds with LAP4-GFP MLPCN; S. cerevisiae RPL19A-GFP strain, flow cytometry GFP, 3 h; hits give low values; 100% means same as DMSO wells; GFP response vs DMSO, % at 10 µM; 590 compounds, 3% hits; AID 2623;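 active means under 65% GFP response relative to DMSO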;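 further: median GFP channel fluorescence per well over the all cells gate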
CIT2-GFP pick2: yeast CIT2-GFP TOR reporter modulation, second cherry pick; S. cerevisiae CIT2-GFP strain, flow cytometry GFP, 3 h; DMSO control wells read 100%; GFP response vs DMSO, % at 10 µM; 590 compounds, 8% hits; AID 2624; shares compounds with LAP4-GFP MLPCN;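 active means GFP response vs DMSO above about 150%, limit read from the data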;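 further: median green fluorescence per well over all gated yeast cells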
AGP1 GFP CP2: reconfirmed modulator of AGP1-GFP TOR reporter in yeast. shares compounds with LAP4-GFP MLPCN. S. cerevisiae AGP1-GFP strain, flow cytometry GFP, 3 h. percent response vs DMSO, % at 10 µM. 590 tested, under 10 active. AID 2643;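 active means over 150 percent of DMSO response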;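 further: median GFP channel fluorescence over all cells without mother daughter split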
s288c autofluor: yeast s288c autofluorescence artifact, counter-screen; AID 2757; S. cerevisiae s288c, 520 nm autofluorescence, flow cytometry, 3 h; hits give high values; zero means same as solvent-only cells; shares compounds with LAP4-GFP MLPCN; fluorescence change (kMESF span) at 33 µM; 610 tested, under 10 active;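 active means fluorescence span over the dose series, or activity score, above about 33, limit read from the data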
Each line names hits and unclear results; the compound was inactive in the other large screens (follow-up assays come after a bar, where shown). This is a sample that favours compounds with a hit; in the whole collection about 0.97% have one here.

O=C(NCCS(=O)(=O)N1CCCCCC1)c1ccc(F)cc1	none
Cc1ccc(/C=C(\C#N)C(=O)Nc2c(C)cccc2C)s1	none
N/C(=N\OC(=O)c1ccccc1Cl)c1ccc(Cl)cc1	CIT2-GFP yeast 168.8 | s288c autofluor inactive
Cc1oc2cc([N+](=O)[O-])c(O)c([N+](=O)[O-])c2c1C(=O)c1ccc(Cl)cc1	none
CCC(CO)NC(=O)c1ccccc1C(F)(F)F (centres undefined)	none
O=C(C1CC1)N1CCc2cc(Br)cc(S(=O)(=O)NCc3ccco3)c21	none (no result: GASC-1 inh)
O=C1C=C(c2ccccc2)C(=O)N1Nc1ccccc1	RPL19A-GFP yeast 48 | s288c autofluor inactive
COc1ccccc1N=Nc1ccc(O)c2ncccc12	LAP4-GFP MLPCN 249 | s288c autofluor inactive
Cc1ccc(S(=O)(=O)Nc2ccc(C(OC(=O)c3ccccc3[N+](=O)[O-])(C(F)(F)F)C(F)(F)F)cc2)cc1	none
O=C(c1ccc(Cl)c([N+](=O)[O-])c1)N(Cc1ccco1)C1CCS(=O)(=O)C1 (centres undefined)	none
CCNc1nc(SC(C)C(=O)Nc2ccccc2)nc(N2CCOCC2)n1 (centres undefined)	none
Nc1cccc2c1C(=O)N(C(=O)c1ccco1)C2=O	none
CCN(C(=O)N1CCOCC1)c1ccccc1C	none
CSc1ccc(CN2CCC(n3nccc3NC(=O)c3ccccc3C)CC2)cc1	none
Cc1ccc(S(=O)(=O)Cc2cc(F)c([N+](=O)[O-])cc2[N+](=O)[O-])cc1	LAP4-GFP MLPCN 172 | s288c autofluor inactive
COc1ccc(CNC(=O)c2c(O)c3cccc4c3n(c2=O)CCC4)cc1	none (no result: MEP2 TOR yeast, AGP1 TOR yeast, RPL19A-GFP yeast, LAP4-GFP MLPCN, CIT2-GFP yeast)
CC1=CC(=O)C(C(C)C)=C/C1=N/OS(=O)(=O)c1ccccc1	LAP4-GFP MLPCN 216 | s288c autofluor inactive
O=C(CN1CCN(c2ccccc2F)CC1)c1c[nH]c2ccccc12	LAP4-GFP MLPCN 159 | LAP4-GFP pick2 inactive | MEP2-GFP pick2 inactive | RPL19A-GFP pick2 inactive | CIT2-GFP pick2 inactive | AGP1 GFP CP2 inactive
O=C(O)CC(=O)Nc1cc(Cl)ccc1O	none | LAP4-GFP pick2 inactive | MEP2-GFP pick2 inactive | RPL19A-GFP pick2 inactive | CIT2-GFP pick2 inactive | AGP1 GFP CP2 inactive
CN1CCN(CC(=O)Nc2c(C#N)cnn2-c2ccccc2)CC1	none
Cc1ccc(NN2C(=O)C=C(c3ccc(Cl)cc3)C2=O)cc1	LAP4-GFP MLPCN 203 | s288c autofluor inactive
COc1ccc(S(=O)(=O)N2CCOCC2)cc1NC(=O)COC(=O)c1ccc([N+](=O)[O-])s1	none
O=C1c2ccccc2C(=O)N1SC1CCCCC1	none | LAP4-GFP pick2 inactive | MEP2-GFP pick2 inactive | RPL19A-GFP pick2 inactive | CIT2-GFP pick2 inactive | AGP1 GFP CP2 inactive
O=C(CCS(=O)(=O)c1ccc2c(c1)NC(=O)CS2)NCCc1ccccc1	LAP4-GFP MLPCN 159 | LAP4-GFP pick2 inactive | MEP2-GFP pick2 inactive | RPL19A-GFP pick2 inactive | CIT2-GFP pick2 inactive | AGP1 GFP CP2 inactive
CN(C)c1ccc(-c2c(-c3ccc4c(c3)OCO4)noc2-c2ccsc2)cn1	LAP4-GFP MLPCN 155 | LAP4-GFP pick2 inactive | MEP2-GFP pick2 inactive | RPL19A-GFP pick2 inactive | CIT2-GFP pick2 inactive | AGP1 GFP CP2 inactive
COc1cccc2oc3ccc(C#Cc4ccccn4)cc3c(=O)c12	LAP4-GFP MLPCN 152 | LAP4-GFP pick2 inactive | MEP2-GFP pick2 inactive | RPL19A-GFP pick2 inactive | CIT2-GFP pick2 inactive | AGP1 GFP CP2 inactive
O=C(/C=C/c1ccccc1)NC(=S)NNC(=O)Cc1cccs1	none | LAP4-GFP pick2 inactive | MEP2-GFP pick2 inactive | RPL19A-GFP pick2 inactive | CIT2-GFP pick2 inactive | AGP1 GFP CP2 inactive | s288c autofluor inactive
O=C1C=CC(=O)N1Cc1ccccc1	LAP4-GFP MLPCN 159 | LAP4-GFP pick2 inactive | MEP2-GFP pick2 inactive | RPL19A-GFP pick2 inactive | CIT2-GFP pick2 inactive | AGP1 GFP CP2 inactive
O=C(Nc1ccc2c(c1)OCCO2)C(=O)NC1CC1	none
Cc1ccc2c(nc3s/c(=C\c4ccc(-c5ccccc5C(=O)O)o4)c(=O)n32)c1C	MEP2 TOR yeast 184.3 | s288c autofluor inactive
O=C(c1cc(O)c(O)c([N+](=O)[O-])c1)c1ccccc1F	LAP4-GFP MLPCN 151 (no result: GASC-1 inh) | LAP4-GFP pick2 inactive | MEP2-GFP pick2 inactive | RPL19A-GFP pick2 inactive | CIT2-GFP pick2 inactive | AGP1 GFP CP2 inactive
Cc1ccccc1OCCOC(=O)c1ccc(S(=O)(=O)N2CCCC2)cc1	CIT2-GFP yeast 158 (no result: GASC-1 inh) | LAP4-GFP pick2 inactive | MEP2-GFP pick2 inactive | RPL19A-GFP pick2 inactive | CIT2-GFP pick2 inactive | AGP1 GFP CP2 inactive | s288c autofluor inactive
CC1C(=O)N(Cc2ccc(F)cc2)c2ccccc2N1C(=O)c1c(F)cccc1F (centres undefined)	none
O=C(CSc1nnc(NC(=O)c2cccc(Cl)c2)s1)NCC1CCCO1 (centres undefined)	none
CCN1CCN(Cc2c(O)ccc3c2O/C(=C\C=C\c2ccccc2)C3=O)CC1	LAP4-GFP MLPCN 153 | LAP4-GFP pick2 inactive | MEP2-GFP pick2 inactive | RPL19A-GFP pick2 inactive | CIT2-GFP pick2 inactive | AGP1 GFP CP2 inactive
Cc1ccc(N=Nc2ccc(O)c3ncccc23)cc1	LAP4-GFP MLPCN 157 | LAP4-GFP pick2 188 | MEP2-GFP pick2 inactive | RPL19A-GFP pick2 inactive | CIT2-GFP pick2 150 | AGP1 GFP CP2 inactive | s288c autofluor inactive
